Values joined by “and” are separate entries in the source; they are usually repeats but may differ in a detail not shown here. Identical values can stand only once. Among all 360,000 compounds or so, about 2,600 (0.72%) were called active. Inconclusive results (about 5%) are left out. What follows is part of a selection rich in actives, with near analogues and random picks from the rest. Where a call stands in place of a potency, no number is given. Values without a mark were called inactive. Calls come from the whole dose curve; as a rule, active = well fitted inhibition curve with a large enough effect; inconclusive = small, poorly fitted or top-dose-only effect; inactive = no such curve, though single readings can be large or run the other way.
Potency is the fitted concentration of half-maximal effect.

A short description of this experiment: Primary qHTS for Inhibitors of ATXN expression. Note: nearly all actives have a fitted effect of over 55% in size. As to conditions: HEK-293 ATXN2-luciferase reporter, luminescence, 24 h; series mostly up to 57 µM. The essentials:
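ATXN2-luciferase reporter cells (luciferase flanked by upstream and downstream ATXN2 gene portions) were treated 24 h at 37 °C with compounds at up to 57 uM. SteadyGlo luminescence gave expression; GF-AFC fluorescence gave viability.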
(In general: qHTS replaces the single test concentration by a dilution series.)
In the case of `O=C1NCCc2[nH]c(-c3ccncc3)cc21`, the Potency was 6.11 µM (active). Same read-out and setting: the entry for `O=C(NC1CCCC1)C1CCN(C(=O)Nc2cccc(Cl)c2)CC1` is “inactive”; for `OCCC#Cc1ccc(N2C(c3ccsc3)=Cc3ccc(F)cc3C2c2c[nH]c3ccccc23)cc1` (centres undefined) it is “inactive”; for `Cc1cccc(-c2nc(SCC(=O)Nc3cc(C)on3)c3c(=O)n(C)c(=O)n(C)c3n2)c1` it is “inactive”. Regarding `COc1ccccc1-n1nnnc1S(=O)(=O)Cc1ccc(Cl)cc1`, the Potency was 14.1 µM (active). On to `COC(=O)c1cc(OC)ccc1-c1ccc(OC)cc1`, for which the Potency result is “inactive”. The same measure, in the same setting: the figure for `CCn1c(/C=C/c2ccc([N+](=O)[O-])o2)nc2ccccc2c1=O` is 8.91 µM (active); for `COc1cccc(NC(=O)Cn2c(=O)cc(C)c3c(C)nn(-c4cccc(F)c4)c32)c1` it is “inactive”. As to `OC(c1ccccc1)(c1ccccc1)C1CCN(CCCOc2ccccc2)CC1`, the Potency result is “inactive”.

As to `COc1ccc(CCNC(=O)CCCn2c(=O)c3ccccc3n(Cc3ccc(C)cc3)c2=O)cc1OC`, the Potency result is “inactive”. The same measure, in the same setting: the entry for `CC(C)(C)c1cc(C(=O)O)c(NC(=O)Nc2ccc3[nH]ncc3c2)s1` is “inactive”; for `Cc1ccc(CNC(=O)CCc2c(C)nc3nc(CNC(=O)OC(C)(C)C)nn3c2C)cc1` it is “inactive”; for `CCN(CC)CCOC(=O)c1ccc(NC(=O)CNC(=O)c2ccccc2)cc1` it is “inactive”.

For `COc1ccc(Cl)cc1N(CC(=O)N/N=C/c1ccc(OCC(N)=O)cc1)S(C)(=O)=O`, the Potency entry was “inactive”. For the compound `COCCCN1CCC(NC(=O)c2cc(Cl)c(N)c3c2OCC3)CC1`, the Potency entry is “inactive”. Turning to `O=C1NC(=O)C(=Cc2cccc(C(F)(F)F)c2)S1`, the Potency entry is “inactive”.

As for `Cc1cc(NC(=O)c2cccc(Cl)c2)ccc1-c1cc2ccccc2oc1=O`, the Potency entry is “inactive”. `CC(C)(C)OC(=O)N1CCC(c2c(C(=O)N3CCc4ccccc4C3)cnn2-c2ccc(F)cc2)CC1`: the Potency entry was “inactive”. The same measure, in the same setting: the figure for `C=CCn1c(C)cc(C(=O)CN2C(=O)c3ccccc3C2=O)c1C` is 7.08 µM (active); for `CC(OC(=O)c1ccc(Cl)cc1O)C(=O)NCCC1=CCCCC1` (centres undefined) it is “inactive”; for `COc1ccc(NC(=O)C(=O)NCc2ccco2)cc1` it is “inactive”. Regarding `CC(C)(C)c1nc(-c2cccc(NS(=O)(=O)c3c(F)cccc3F)c2F)c(-c2ccnc(N)n2)s1`, the Potency entry is “inactive”. Same read-out and setting: the entry for `CC=CC[C@@H](C)C(=O)[C@H]1C(=O)N[C@@H](C(C)C)C(=O)N(C)CC(=O)N(C)[C@@H](CC(C)C)C(=O)N[C@@H](C(C)C)C(=O)N(C)[C@@H](CC(C)C)C(=O)N[C@@H](C)C(=O)N[C@H](C)C(=O)N(C)[C@@H](CC(C)C)C(=O)N(C)[C@@H](CC(C)C)C(=O)N(C)[C@@H](C(C)C)C(=O)N1C` is “inactive”; for `C=CCC[C@@H](CCCCC)OC(=O)/C=C/[C@@H](O)[C@H](O)C[C@H](O)CC=C` it is “inactive”; for `O=C(Nc1cccc2cccnc12)c1cccc2c(Br)cccc12` it is “inactive”.

Consider `COc1ccccc1NC(=O)CC(NCCN(C)C)C(=O)O` (centres undefined), for which the Potency entry is “inactive”. On the same count and under the same terms, the result for `COc1ccc(C(C#N)=C2C=CC(=NO)c3ccccc32)cc1` reads “inactive”; that for `CCOC(=O)Cn1c(=O)n(-c2ccccc2OC)c2nc(-c3cccc(F)c3)nc(C(N)=O)c21`, “inactive”; that for `Cc1cccc(C(C)C)c1NC(=O)C(NS(=O)(=O)c1cccc2nsnc12)c1ccccc1` (centres undefined), “inactive”. In the case of `CSCCC(c1nnnn1Cc1ccccc1)N1CCN(C/C=C/c2ccccc2)CC1` (centres undefined), the Potency result is “inactive”.

In the case of `Cc1nn(Cc2ccccc2Cl)c(C)c1NC(=O)Cn1nc([N+](=O)[O-])c(Cl)c1C`, the Potency result is “inactive”. Take `CCOC(=O)c1ccc(NC(=O)CC2C(=O)N(c3ccccc3)C(=O)N2Cc2cccs2)cc1` (centres undefined): the Potency result was “inactive”. The same measure, in the same setting: the entry for `COc1ccc(C(O)c2nc(-c3ccc(OC)nc3)cs2)cc1` (centres undefined) is “inactive”; for `Cc1c(Cl)c([N+](=O)[O-])nn1Cc1ccc(C(=O)N/N=C\c2cc(Cl)ccc2O)o1` it is 2.82 µM (active); for `Cc1cc(Br)cn2c(Cc3cccc(F)c3)c(-c3cccc(Br)c3)nc12` it is “inactive”. On the same count and under the same terms, the entry for `COc1cc(C(CCN2CCN(c3ccccc3)CC2)c2c(OC)cc(OC)c3ccc(=O)oc23)cc(OC)c1OC` (centres undefined) is “inactive”; for `O=C(NCc1ccccc1)C1CCN(S(=O)(=O)c2ccc3[nH]c(=O)ccc3c2)CC1` it is “inactive”; for `Cc1cccc(Nc2nc(C)nc(N)c2S(=O)(=O)c2ccccc2)c1` it is “inactive”.

For `CCOC(=O)C(NC(C)=O)C(=O)Nc1ccc(OC)cc1` (centres undefined), the activity change, negative = inhibition is -27.3% [at 11.3 µM].

On to `CCCCCCCc1ccc(CCc2cccc(O)c2C(=O)O)cc1`, for which the Potency result is “inactive”. The same measure, in the same setting: the entry for `COc1ccccc1CNC(=O)c1ccccc1NC(=O)c1nsc2ccccc12` is “inactive”. Same read-out and setting: the figure for `COc1ccc(C(=O)Nc2nc(-c3ccc(S(=O)(=O)N4CCOCC4)cc3)cs2)cc1` is 25.1 µM (active); for `Cc1ccc(-n2c(SCC(=O)Nc3cccc(F)c3)nc3c(oc4ccccc43)c2=O)cc1C` it is “inactive”; for `CO[C@H]1C[C@@H]2CC[C@@H](C)[C@@](O)(O2)C(=O)C(=O)N2CCCC[C@@H]2C(=O)O[C@H]([C@@H](C)C[C@@H]2CC[C@H](O)[C@H](OC)C2)CC(=O)[C@H](C)C=C(C)[C@@H](O)[C@@H](OC)C(=O)[C@H](C)C[C@H](C)C=CC=CC=C1C` it is “inactive”. As for `CC[C@H]1CN2CCc3cc(OC)c(OC)cc3[C@@H]2C[C@@H]1C[C@H]1NCCc2cc(OC)c(OC)cc21`, the Potency is 1.41 µM (active) and 112 nM (active). On the same count and under the same terms, the result for `COC(=O)Cc1ccc(OCC(=O)Nc2ccc(OC(F)(F)F)cc2)cc1` reads “inactive”.

In the case of `C[C@H]1C[C@H]2[C@@H]3CCC4=CC(=O)C=C[C@]4(C)[C@@H]3C(=O)C[C@]2(C)[C@@]1(O)C(=O)CO`, the Potency result is “inactive”. On the same count and under the same terms, the entry for `CC1(C)OC[C@@H](COC(=O)CCc2ccc(OC[C@@H](O)CNCCNC(=O)N3CCOCC3)cc2)O1` is “inactive”; for `CCc1nc2c(OCc3ccc(C(=O)OC)cc3)cccn2c1N(C)C(=O)C(C)C` it is “inactive”; for `Cc1nnc(N/N=C/c2ccccn2)[nH]c1=O` it is 2 µM (active).

For `Cc1cc2c(cc1C)C(c1cccc(OC(C)C)c1)CC(=O)N2` (centres undefined), the Potency entry was “inactive”.

As to `Cc1ccc(C(NC(=O)C2CCN(CCOc3ccc(Cl)cc3Cl)CC2)c2ccccn2)cc1` (centres undefined), the Potency is 28.2 µM (active).

For the compound `CCOC(=O)c1ccc(NC(=O)CCn2cnnn2)cc1`, the Potency result was “inactive”. The same measure, in the same setting: the figure for `COc1ccc(Cc2nnc(N/N=C/c3ccccc3O)[nH]c2=O)cc1OC` is 3.55 µM (active); for `CCN(CC)CCN(C(=O)c1cccc([N+](=O)[O-])c1)c1nc2ccc(OC)cc2s1` it is “inactive”.

Regarding `CCOC(=O)c1cc2c(=O)n3ccccc3nc2n(Cc2ccco2)c1=NC(=O)c1ccc(F)cc1`, the Potency entry was “inactive”. The same measure, in the same setting: the result for `CN1CC[C@H](c2c(O)cc(O)c3c(=O)cc(-c4ccccc4Cl)oc23)[C@H](O)C1` reads 31.6 µM (active); that for `COc1cc(C=CC(=O)O)ccc1O`, “inactive”.

With `Cc1cc(C)c2nc3nc(C)cc(C)c3c(N)c2c1`, the Potency is 25.1 µM (active). On the same count and under the same terms, the result for `Cc1ccccc1CSc1nc(-c2ccccc2)nc2c1Cc1c(CO)cnc(C)c1O2` reads “inactive”; that for `CCC(=O)N(CCc1ccccc1)Cc1cc2cc(C)ccc2[nH]c1=O`, “inactive”; that for `CCOC(=O)[C@]12CCCC=C1N(Cc1cccc3ccccc13)C(=O)[C@H](CC(=O)NCC13CC4CC(CC(C4)C1)C3)C2`, “inactive”. Regarding `CCOC(=O)/C(=N\Nc1ccccc1[N+](=O)[O-])c1csc(Nc2ccccc2)n1`, the activity change, negative = inhibition was -8.65% [at 11.3 µM]. For the compound `C=C1C(=CC=C2CCC[C@]3(C)[C@@H]([C@H](C)C=C[C@H](C)C(C)C)CC[C@@H]23)C[C@@H](O)C[C@@H]1O`, the Potency result was “inactive”. In the case of `CSc1ncnc2c1ncn2CC(=O)C1CCC2C3CCC4=CC(=O)CCC4(C)C3CCC12C` (centres undefined), the Potency was 22.4 µM (active).

Turning to `COc1ccc(-c2cc(-c3ccccc3)nc3c2COc2ccc(Cl)cc2-3)cc1`, the Potency result is “inactive”.

Consider `Cc1nc(Nc2ccccc2C)c2cnn(C)c2n1`, for which the Potency result is “inactive”. Same read-out and setting: the result for `Cc1ccnc(NC(=O)C2CCN(S(=O)(=O)c3c(C)c(C)cc(C)c3C)CC2)c1` reads 7.94 µM (active); that for `O=C(Cc1ccc(Cl)cc1)c1ccccc1`, “inactive”. On the same count and under the same terms, the entry for `CCCc1c2oc(C(=O)O)cc(=O)c2cc2c(=O)cc(C(=O)O)n(CC)c12` is “inactive”. Still for that read-out and setting: the result for `Cc1cc(Cl)ccc1-c1nc(NCCN(C)C)nc2ccsc12` reads “inactive”; that for `CC(=O)N1CCCc2cc(S(=O)(=O)CCC(=O)N3CCN(c4ccccc4)CC3)ccc21`, “inactive”.

Regarding `c1c2c(cc3sc(N4CCCCC4)nc13)OCCO2`, the Potency was 7.94 µM (active). Same read-out and setting: the result for `COc1ccc(C(CCNCc2ccccc2F)c2ccc(F)cc2)cc1` (centres undefined) reads “inactive”; that for `CC(C)CC(=O)NCC(c1ccc2c(c1)OCO2)N1CCN(c2ccc(F)cc2)CC1` (centres undefined), “inactive”. On the same count and under the same terms, the result for `NC(N)=N/N=C/c1ccc(OCc2ccc(Cl)cc2Cl)cc1` reads 22.4 µM (active). Regarding `CSc1ncnc2c1ncn2CCCNCc1ccco1`, the Potency result was “inactive”.

For the compound `CCCn1ccc2c(OCC(=O)NCc3ccc(F)cc3)cccc2c1=O`, the Potency entry was “inactive”. On the same count and under the same terms, the result for `CC(C)(C)c1ccc(S(=O)(=O)Nc2ccc(O)c(Sc3nc4ccccc4s3)c2)cc1` reads “inactive”.

Regarding `CCc1cc2c(-c3ccccc3)cc(=O)oc2c2c1OCN(Cc1ccc(C)cc1)C2`, the Potency entry was “inactive”. Take `CCC1=Nc2cc(C(=O)NCCCOC(C)C)ccc2Sc2ccc(C)cc21`: the Potency result was “inactive”. The same measure, in the same setting: the entry for `Cc1oc2ccc(O)c(CN3CCOCC3)c2c1C(=O)Nc1cccc(Cl)c1C` is “inactive”; for `O=C(c1cccc(Cl)c1)N1CCN(CCc2ccncc2)CC1` it is “inactive”; for `Cc1cc(C)n(-c2c(F)c(F)c(COC(=O)c3ccccc3)c(F)c2F)n1` it is “inactive”. On the same count and under the same terms, the figure for `CC(C)OC(=O)c1ccc(NCc2cc(O)ccc2O)cc1Cl` is 17.8 µM (active); for `CCOC(=O)C1CCN(c2csc3ccc(C)cc3c2=O)CC1` it is “inactive”; for `CON=C(C(=O)N[C@@H]1C(=O)N2C(C(=O)OCOC(=O)C(C)(C)C)=C(C=Cc3scnc3C)CS[C@H]12)c1csc(N)n1` it is “inactive”. For `CCN(CC)c1ccc(C2C(C(N)=O)=C(C)Nc3nc(SCc4ccccc4)nn32)cc1` (centres undefined), the Potency entry is “inactive”. `CC=CCC=CCCC(=O)[C@H]1O[C@@H]1C(N)=O`: the Potency result was “inactive”.

The values are drawn from PubChem BioAssay AID1745845 (National Center for Advancing Translational Sciences (NCATS), 2022).
